Sampled rows, rich in hits. Any-hit rate of the full collection: about 2.2%.
BRCA1 expr up: increases BRCA1 expression | hit rate 1.1% among 380,000 | MCF7-BRCA1-FFLuc reporter, luminescence, 48 h; response scale: scaled: vehicle 0%, 10 µM genistein 100% | Potency, µM (top dose mostly 46.1 µM), usual class: activators; note: nearly all actives have a fitted effect of over 80% in size
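Quantitative HTS in MCF7 cells stably reporting BRCA1 expression via firefly luciferase. Compound treatment lasts 48 h at 37 °C in phenol-red free MEM. Activation is expressed relative to genistein at 10 microM and DMSO.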
Giardia kill: Giardia lamblia killing; Giardia lamblia trophozoite viability; activity change, % at 7.66 µM, hits read low; hit rate 0.15% among 340,000; AID 540267; in the data active = activity change below about -80%; inconclusive = between about -30% and that limit;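 note: parasites exposed to compound for two days anaerobically before the ATP read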
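Killing of trophozoites was scored by loss of ATP luminescence after a 48 hrs anaerobic exposure to compounds at 37 deg C, using 100 cells per well.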
IL-2 act: IL-2 activation. IL-2 activation reporter assay, cell-based qHTS; stimulated with anti-CD3/CD4/CD28 beads; in transgenic mouse T cells. activation, % (series mostly up to about 46 µM). hit rate 0.065% among 360,000. AID 652025; in the data active = activation above about 50%; inconclusive = mostly about 30% to 49%
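Readout is EGFP and DsRed signal by fluorescent plate cytometry after 18 h at 37 degrees C. Transgenic mouse T cells (750/well) received compound for 60 min before bead stimulation (anti-CD3, anti-CD4, anti-CD28); memory T cells served as non-tolerant control.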
TrxR1 substrate: rat thioredoxin reductase 1 substrate activity; O89049; purified TrxR1 substrate turnover, NADPH consumption readout; Potency, µM (top dose mostly 114 µM); hit rate 0.01% among 390,000; note: nearly all actives have a fitted effect of over 50% in size
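Rat TrxR1, dispensed at 90 nM, was prereduced with 400 uM NADPH (final) for 5 min at ~22 deg C, then incubated with compound 15 min before 400 uM selenite. A first-read NADPH fluorescence drop versus no-compound background flagged substrates.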
IDH1 R132H inh: inhibitors of human mutant IDH1 R132H. AID 602179. hit rate 0.093% among 390,000. O75874. IDH1-R132H enzyme, NADPH consumption, diaphorase/resazurin fluorescence. Potency, µM (highest dose often 76.6 µM), actives largely listed as inhibitors; note: nearly all actives have a fitted effect of over 65% in size
Target sequence (O75874 whole entry R132H, stated change not applied): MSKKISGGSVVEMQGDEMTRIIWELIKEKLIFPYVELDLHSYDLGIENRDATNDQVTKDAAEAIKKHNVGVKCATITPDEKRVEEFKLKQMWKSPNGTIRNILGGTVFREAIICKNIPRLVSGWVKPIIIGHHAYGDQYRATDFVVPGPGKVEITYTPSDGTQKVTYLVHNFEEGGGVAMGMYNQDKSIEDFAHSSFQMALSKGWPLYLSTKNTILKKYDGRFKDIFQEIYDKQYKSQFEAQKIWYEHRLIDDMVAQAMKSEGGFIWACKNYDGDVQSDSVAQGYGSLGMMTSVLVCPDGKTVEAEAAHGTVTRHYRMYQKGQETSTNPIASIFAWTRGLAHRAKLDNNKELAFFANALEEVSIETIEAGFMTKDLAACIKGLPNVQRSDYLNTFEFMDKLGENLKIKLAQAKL
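IDH1-R132H (0.5 ug/mL dispensed) in pH 7.5 Tris buffer was preincubated 30 min with compound, then given a substrate mix of 0.016 mM NADPH and 2 mM alpha-KG for 80 min at room temperature; remaining NADPH was read by diaphorase/resazurin fluorescence.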
rTrxR1 inhibitor: blocks rat thioredoxin reductase 1. hit rate 1% among 390,000. O89049. Potency, µM (series often up to 114 µM), hits mostly inhibitors. AID 588453. recombinant rTrxR1, NADPH fluorescence consumption, selenite substrate; note: nearly all actives have a fitted effect of over 65% in size
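Rat TrxR1 (90 nM in the dispensed reagent) was pre-reduced with 400 uM NADPH for 5 min at room temperature, then incubated with compound for 15 min. After 400 uM selenite was added, NADPH fluorescence (Ex 340/Em 450 nm) was followed for 8 min.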
Large screens that a line does not name were inactive. Unless noted, calls come from the whole dose curve; as a rule, active = well fitted curve in the direction sought with a large enough effect; inconclusive = small, poorly fitted or top-dose-only effect, or another doubt; inactive = no such curve, though single readings can be large; an effect the other way counts as inactive or inconclusive.

COc1cc2nc(C#N)nc(N)c2cc1OC	none (no result: Giardia kill, IL-2 act, IDH1 R132H inh)
COc1cccc(C(C(=O)NC2CCCCC2)N(C(=O)c2ccco2)c2ccc(-n3cnnn3)c(C)c2)c1 (configuration not stated)	none
O=[N+]([O-])c1cc(/C=N\Nc2nc(-c3ccccc3)cs2)ccc1O	none
O=C(Nc1ncc(Cc2ccccc2Cl)s1)C1CCCO1 (configuration not stated)	BRCA1 expr up 4.5µM
COc1ccc(CNC(=O)CSc2ncc3c(n2)-c2ccc(Cl)cc2N(Cc2ccc(F)cc2)S3(=O)=O)cc1OC	none (no result: Giardia kill, IL-2 act)
CNc1ccc(Br)cc(C(=O)/C=C/c2cccc(OC)c2)c1=O	rTrxR1 inhibitor 13µM
N#C/C(=C\c1cccc(Cl)c1)C(=O)c1ccccc1	rTrxR1 inhibitor 11µM
CC(C)C(=O)N1CCN(c2nc3ccc(Cl)cc3s2)CC1	BRCA1 expr up 5µM
COc1cc(OC)c(/C=C/c2ccccn2)c(OC)c1	none (no result: BRCA1 expr up, Giardia kill, IL-2 act, IDH1 R132H inh)
Cc1ccc(C(=O)N/N=C/C2=Cc3ccccc3OC2C)cc1 (configuration not stated)	none
c1ccc(OCCNc2ccn3nc(-c4ccco4)cc3n2)cc1	BRCA1 expr up 14µM (no result: Giardia kill, TrxR1 substrate, IDH1 R132H inh, rTrxR1 inhibitor)
N#C/C(=C\c1coc2ccc(O)cc2c1=O)C(=O)Nc1nc2ccccc2s1	IDH1 R132H inh inconclusive, rTrxR1 inhibitor 14µM
C=CCn1cccc(C(=O)Nc2ccc(SC)cc2)c1=O	none
Cc1ccc2cc(CN(C(=O)c3ccco3)c3ccccc3)c(=O)[nH]c2c1	rTrxR1 inhibitor inconclusive
COc1ccc(NC(=O)CN(C)CC(=O)c2[nH]c(C)c(C(C)=O)c2C)cc1	none
Cc1cc(/C=C2\SC(=S)NC2=O)c(C)n1-c1ccccc1	BRCA1 expr up inconclusive
CCOC(=O)c1ccc2c(c1)C1C=CCC1C(C(=O)OCC)N2 (configuration not stated)	rTrxR1 inhibitor 40µM
CCN(CC)c1ccc(NC2CC(=O)N(CCc3ccc(OC)cc3)C2=O)cc1 (configuration not stated)	IL-2 act 125, rTrxR1 inhibitor inconclusive
CCS(=O)(=O)c1ncc(Cl)c(C(=O)Nc2ccccc2)n1	rTrxR1 inhibitor 2.5µM (no result: BRCA1 expr up, Giardia kill, IL-2 act)
CCOc1cc(Br)c(/C=C2/C(=O)N(C)C(=S)N2CC(=O)OC)cc1OC	IL-2 act 100
COc1cc2sc3cc(NCCCN4CCOCC4)ccc3c(=O)c2cc1OC	BRCA1 expr up inconclusive, Giardia kill inconclusive
CCOC(=O)c1ccc(NC(=O)CSc2nccn2C)cc1	none
COc1ccccc1CNC(=O)CSc1ccsc1[N+](=O)[O-]	BRCA1 expr up 13µM, Giardia kill inconclusive
CCCCC(=O)Nc1ccc(C2C(=O)c3ccccc3C2=O)cc1	BRCA1 expr up 4µM, Giardia kill inconclusive
CN(c1ccc(C(=O)Nc2ccc3c(c2)OCCO3)cc1)S(C)(=O)=O	none
COc1ccc(NC(=O)CN(C)CC(=O)c2c(C)[nH]c3ccccc23)cc1	rTrxR1 inhibitor 22.4µM
CCOc1ccc(C(=O)c2cn(CC(=O)Nc3ccc(F)cc3)c3cc4c(cc3c2=O)OCCO4)cc1	none (no result: Giardia kill, IL-2 act)
O=C(CSc1nnc(NC2CCCCC2)s1)Nc1ccc2c(c1)C(=O)c1ccccc1C2=O	BRCA1 expr up 4.5µM
O=C(CCl)c1ccc2c(c1)CCCC2	rTrxR1 inhibitor inconclusive (no result: Giardia kill, IL-2 act, IDH1 R132H inh)
CCC(=O)NCCc1nc2cc(NC(=O)c3ccccc3OC)ccc2n1C	BRCA1 expr up inconclusive
CC[n+]1c(/C=C/c2c[nH]c3ccccc23)ccc2cc(C)ccc21	IL-2 act 68
CCOc1ccc(NC(=O)/C(C#N)=C\c2ccc(N3CCCC3)c(C)c2)cc1	IL-2 act 174.0
Cc1ccc(CNc2nc3ccccc3n2C)o1	BRCA1 expr up 4µM
COc1cccc(C(=O)Nc2nc(-c3nnn(-c4cccc(Cl)c4C)c3C)ns2)c1	none (no result: Giardia kill, IL-2 act)
COc1ccc(NC(=O)c2ccco2)cc1NC(=O)c1ccc(OC(C)C)cc1	none (no result: BRCA1 expr up, Giardia kill, IL-2 act)
Nc1ccc(C#Cc2ccc3c(=O)c4ccccc4oc3c2)cc1	BRCA1 expr up 10µM
Cc1nc([N+](=O)[O-])c(C(=O)OCc2ccccc2Br)n1C	none

Source: PubChem BioAssay (National Center for Advancing Translational Sciences (NCATS))
